Reference: PubChem BioAssay (NCATS)
Results filed as inconclusive are left out. Calls of active or inactive are those of the source. The call rests on the fitted dose curve; in most records, active means well fitted cell-killing curve with a large enough effect; inconclusive means small, poorly fitted or top-dose-only effect, or effect the other way; inactive means no such curve, though single readings can be large or run the other way.

assay: Quantitative High-Throughput drug screen in 47 multiple myeloma cell lines against the NCATS MIPE library collection: OCIMY5_PLB cell viability assay (AID 1918988); settings: OCI-MY5 myeloma viability, ATP luminescence, 48 h; series mostly up to 45.8 µM; further: nearly all actives have a fitted effect of over 65% in size
Excerpt: PI: Beverly A. Mock Ph.D.
Laboratory of Cancer Biology and Genetics,
Center for Cancer Research, National Cancer Institute,
National Institute of Health, Bethesda, Maryland
Drug resistance and disease progression are common in multiple myeloma (MM) patients, underscoring the need for new therapeutic combinations. […] We hypothesized that effective combinations would reduce MYC expression and enhance p16 activity. […] These preclinical data identify potentially useful drug combinations for evaluation in drug-resistant MM and reveal potential mechanisms of combined drug sensitivity.
Described herein is the primary MIPE qHTS used to cherrypick compounds. Validated compounds were then further tested for potential synergistic activiy.
[1] Peat TJ, Gaikwad SM, Dubois W, Gyabaah-Kessie N, Zhang S, Gorjifard S, Phyo Z, Andres M, Hughitt VK, Simpson RM, Miller MA, Girvin AT, Taylor A, Williams D, D'Antonio N, Zhang Y, Rajagopalan A, Flietner E, Wilson K, Zhang X, Shinn P, Klumpp-Thomas C, McKnight C, Itkin Z, Chen L, Kazandijian D, Zhang J, Michalowski AM, Simmons JK, Keats J, Thomas CJ, Mock BA. Drug combinations identified by high-throughput screening promote cell cycle transition and upregulate Smad pathways in myeloma. Cancer Lett. 2023 Aug 1;568:216284. doi: 10.1016/j.canlet.2023.216284. Epub 2023 Jun 24. PMID: 37356470; PMCID: PMC10408729.
SEQUENCE No. (e.g., 1, 2, 3, etc.); […] (e.g., Cells, Incubation, Reagent, etc.); VALUE and DESCRIPTION.
1; Cells; 5 uL; white, solid bottom 1536-well Greiner assay plate.
2; Compounds; 23 nL; Kalypsis pin tool (Wako USA) equipped with a 1536-well pin head to transfer to the assay plates.
3; Incubation; 48 hours; 37C incubation.
4; Reagent;5uL; CellTiter Glo (Promega).
5; Detector; 425V; Luminescence; Viewlux PerkinElmer.
NOTES (numbers refer to Sequence numbers above)
1. The cell-based screening methods employed in this study were like those previously published. Briefly, the corresponding myeloma cell lines were screened in 1,536-well plates with 500 cells, 5-uL per well for inhibition of cell viability (assessed by measuring ATP levels with CellTiterGlo).
2. NCATS MIPE 4.0 library of approved and investigational drugs were added using the Kalypsis pin tool. Wells treated with DMSO only for 100% viability and media only for 0% viability were used as controls.
3. The assay plates were covered and incubated for 48 hours in a 37C, 5% CO2 incubator with controlled humidity.
4. After 48 hours, CellTilter-GloTM luminescent substrate mix (Promega) reagent was added to the assay plate and plates we incubated for 5 min at room temperature.
5. Signal was measured as median relative luminescence units on a ViewLux (PerkinElmer) multiplate reader.
[1] Heske CM, Davis MI, Baumgart JT, Wilson K, Gormally MV, Chen L, Zhang X, Ceribelli M, Duveau DY, Guha R, Ferrer M, Arnaldez FI, Ji J, Tran HL, Zhang Y, Mendoza A, Helman LJ, Thomas CJ. Matrix Screen Identifies Synergistic Combination of PARP Inhibitors and Nicotinamide Phosphoribosyltransferase (NAMPT) Inhibitors in Ewing Sarcoma. Clin Cancer Res. 2017 Dec 1;23(23):7301-7311. doi: 10.1158/1078-0432.CCR-17-1121. Epub 2017 Sep 12. PMID: 28899971; PMCID: PMC6636827.
Potency means the concentration at half of the fitted maximal effect.

Q: For `COc1ccc(-n2nc(C(N)=O)c3c2C(=O)N(c2ccc(N4CCCCC4=O)cc2)CC3)cc1`, which Potency is on record?
A: Its Potency is “inactive”.

Q: With `C[C@]12CC[C@H](O)CC1=CCC1C2CC[C@]2(C)C(n3cnc4ccccc43)=CCC12` (stereo not given in full) as the compound, how does the Potency read?
A: Its Potency is 18.7 µM (active).

Q: With `Nc1cc(C(F)(F)F)c(-c2cc(N3CCOCC3)nc(N3CCOCC3)n2)cn1` as the compound, how does the Potency read?
A: The Potency was 0.187 µM (active).

Q: For `C=CC(=O)Nc1cc2c(Nc3ccc(F)c(Cl)c3)ncnc2cc1C#CC(C)(C)N1CCN(C)CC1`, which Potency is on record?
A: Its Potency is 0.935 µM (active).

Q: With `CN(C1CCc2c(c3ccccc3n2CC(=O)O)C1)S(=O)(=O)c1ccc(F)cc1` (stereo not given) as the compound, how does the Potency read?
A: Its Potency is 4.69 µM (active).

Q: With `CCCn1c(=O)c2[nH]c(-c3cnn(Cc4cccc(C(F)(F)F)c4)c3)nc2n(CC)c1=O` as the compound, how does the Potency read?
A: Its Potency is 23.5 µM (active).

Q: With `OCCCNc1cc(-c2ccnc(Nc3cccc(Cl)c3)n2)ccn1` as the compound, how does the Potency read?
A: The Potency was 0.105 µM (active).

Q: With `CCc1c2c(nc3ccc(O)cc13)-c1cc3c(c(=O)n1C2)COC(=O)[C@]3(O)CC` as the compound, how does the Potency read?
A: The Potency was 1.18 µM (active).

Q: For `COc1cc2c(NC3CCN(C(C)C)CC3)nc(C3CCCCC3)nc2cc1OCCCN1CCCC1`, which Potency is on record?
A: Its Potency is 6.62 µM (active).

Q: For `Cc1cc(N2CCOCC2)cc2[nH]c(-c3c(NC[C@@H](O)c4cccc(Cl)c4)cc[nH]c3=O)nc12`, which Potency is on record?
A: The Potency was 1.66 µM (active).

Q: Which Potency does the source give for `CCn1cc(-c2ccnc3[nH]c(-c4cccc(CN(C)C)c4)cc23)c(-c2ccc(NC(=O)N(C)C)cc2)n1` here?
A: Its Potency is 4.18 µM (active).

Q: Which Potency does the source give for `Cc1cn2c(-c3cn[nH]c3)cnc2c(Nc2ccc(C(=O)N3CCNCC3)cc2F)n1` here?
A: The Potency was 20.9 µM (active).

Q: Which Potency does the source give for `Nc1nc(-c2nn(Cc3ccccc3F)c3ncccc23)nc(N)c1N1CCOCC1` here?
A: The Potency was “inactive”.

Q: With `C=C1C(=CC=C2CCCC3(C)[C@@H]([C@H](C)C=CC=CC(O)(CC)CC)CC[C@@H]23)C[C@@H](O)C[C@@H]1O` (stereo not given in full) as the compound, how does the Potency read?
A: Its Potency is 10.5 µM (active).

Q: Which Potency does the source give for `CC(C)c1ccc(Cn2ccc3c4c(N)nc(NC5CC5)nc4ccc32)cc1` here?
A: Its Potency is 2.35 µM (active).

Q: Which Potency does the source give for `Cc1cn(-c2cc(NC(=O)c3ccc(C)c(Nc4nccc(-c5cccnc5)n4)c3)cc(C(F)(F)F)c2)cn1` here?
A: The Potency was 13.2 µM (active).

Q: For `N#CCNC(=O)c1ccc(-c2ccnc(Nc3ccc(N4CCOCC4)cc3)n2)cc1`, which Potency is on record?
A: The Potency was 13.2 µM (active).

Q: For `CC(C)[C@H](C(=O)Nc1ccc(C(=O)NO)cc1)c1ccccc1`, which Potency is on record?
A: The Potency was 0.526 µM (active).

Q: For `C=CC(=O)Nc1cccc(Oc2nc(Nc3ccc(N4CCN(C)CC4)cc3OC)ncc2Cl)c1`, which Potency is on record?
A: Its Potency is 0.0026 µM (active).

Q: For `CN1CCN(Cc2ccc(NC(=O)Nc3ccc(Oc4cc(NC(=O)C5CC5)ncn4)cc3)cc2C(F)(F)F)CC1`, which Potency is on record?
A: The Potency was 0.332 µM (active).

Q: For `CC(=O)Nc1nc(C)c(-c2ccc(Cl)c(S(=O)(=O)NCCO)c2)s1`, which Potency is on record?
A: Its Potency is 9.35 µM (active).

Q: For `Cc1[nH]nc2ccc(-c3cncc(OC[C@@H](N)Cc4ccccc4)c3)cc12`, which Potency is on record?
A: The Potency was 3.32 µM (active).

Q: For `Nc1ccn([C@@H]2CS[C@H](CO)O2)c(=O)n1`, which Potency is on record?
A: The Potency was “inactive”.

Q: Which Potency does the source give for `Nc1nccc(Oc2ccc(NC(=O)c3c[nH]cc(-c4ccc(F)cc4)c3=O)cc2F)c1Cl` here?
A: Its Potency is 26.4 µM (active).

Q: For `CC(C)(C)OC(=O)Nc1ccc(-c2cc(C(=O)NCCCCCCC(=O)NO)no2)cc1`, which Potency is on record?
A: The Potency was 1.87 µM (active).

Q: Which Potency does the source give for `CN1CCC(CNc2ccc3ncc(-c4cccc(OC(F)(F)F)c4)n3n2)CC1` here?
A: The Potency was 14.8 µM (active).

Q: For `COC(=O)Nc1nc2ccc(C(=O)c3ccc(F)cc3)cc2[nH]1`, which Potency is on record?
A: The Potency was 0.469 µM (active).

Q: Which Potency does the source give for `CCC(=C(c1ccccc1)c1ccc(OCCN(C)C)cc1)c1ccccc1` here?
A: The Potency was 29.6 µM (active).

Q: For `CC[C@@]1(O)C(=O)OCc2c1cc1n(c2=O)Cc2cc3cc(O)ccc3nc2-1`, which Potency is on record?
A: The Potency was 1.66 µM (active).

Q: With `NC(=O)c1c(OCc2c(F)cc(Br)cc2F)nsc1NC(=O)NCCCCN1CCCC1` as the compound, how does the Potency read?
A: Its Potency is 23.5 µM (active).

Q: For `C[C@@H](Oc1cc(-n2cnc3ccc(CN4CCN(C)CC4)cc32)sc1C(N)=O)c1ccccc1C(F)(F)F`, which Potency is on record?
A: Its Potency is 0.0469 µM (active).

Q: Which Potency does the source give for `CCN1CCN(CC(=O)Nc2ccc(-c3cccc4c(=O)cc(N5CCOCC5)oc34)c3sc4ccccc4c23)CC1` here?
A: Its Potency is 1.05 µM (active).

Q: With `CC1(C)O[C@@H]2C[C@@H]3[C@H]4C[C@@H](F)C5=CC(=O)C=C[C@]5(C)[C@@]4(F)[C@@H](O)C[C@]3(C)[C@]2(C(=O)CO)O1` as the compound, how does the Potency read?
A: The Potency was 0.0166 µM (active).

Q: Which Potency does the source give for `Cc1cc(CN2CCN(c3c(Br)cnc4nc(-c5ccc(N6CCN(C)CC6)cc5)[nH]c34)CC2)no1` here?
A: The Potency was 7.43 µM (active).

Q: Which Potency does the source give for `CNC(=O)CN1CCC(Oc2cc3c(Nc4cccc(Cl)c4F)ncnc3cc2OC)CC1` here?
A: The Potency was 0.0118 µM (active).

Q: Which Potency does the source give for `CC(C)c1noc(N2CCC(COc3ccc(-c4ccc(S(C)(=O)=O)cc4)nc3)CC2)n1` here?
A: The Potency was 8.33 µM (active).

Q: For `Cc1nc2cnc3ccc(C#Cc4cccnc4)cc3c2n1-c1ccc(C(C)(C)C#N)cc1`, which Potency is on record?
A: Its Potency is 6.62 µM (active).

Q: With `O=C(O)c1ccc2c(c1)nc(Nc1cccc(Cl)c1)c1ccncc12` as the compound, how does the Potency read?
A: Its Potency is 13.2 µM (active).

Q: With `Fc1cc(-c2cccc3ncc(-c4cnn(C5CCNCC5)c4)nc23)cc(F)c1CN1CCOCC1` as the compound, how does the Potency read?
A: Its Potency is 16.6 µM (active).

Q: Which Potency does the source give for `CNC(=O)c1ccc(N2C(=S)N(c3cnc(C#N)c(C(F)(F)F)c3)C(=O)C23CCC3)cc1F` here?
A: The Potency was 0.118 µM (active).
